CYP2C19 inh: blockers of cytochrome P450 2C19 activity – biochemical, luminescence, ADME assay, primary screen. inhibition, % at 5 µM. CYP2C19 Supersomes, luciferin-H EGE luminescence, 30 min. 96,000 tested, 21% active. P33261;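 active means CYP2C19 inhibition above a set limit at 5 µM in the primary screen, cut at about 50% in these data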;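 further: plate controls were negative control wells for no effect and 2.5 mM tranylcypromine positive control for full effect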
PostGolgi ctrl: growth inhibition of yeast control strain, primary screen, counter-screen for post-Golgi transport modulator project; efflux-deficient yeast background strain, growth absorbance A615, 16 h; inhibition, % at 10 µM; 98,000 tested, 5% active; AID 738, 2007
PostGolgi yeast: phenotypic screen on post-Golgi transport, primary screen. post-Golgi transport phenotypic cell assay. inhibition, % at 10 µM. 98,000 tested, 0.9% active;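 further: yeast cells grown in 1536-well plates; yeast grown about 18 h at 30C before absorbance read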
CYP2C9 inh: blockers of cytochrome P450 2C9 activity – biochemical, luminescence, ADME assay, primary screen | P11712 | CYP2C9 Supersomes, luciferin-H conversion | inhibition, % at 5 µM | 96,000 tested, 20% active;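 active means blocking of liver enzyme CYP2C9 beyond about 50% at 5 µM, limit read from the data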
Target sequence (P11712 whole entry, looked up): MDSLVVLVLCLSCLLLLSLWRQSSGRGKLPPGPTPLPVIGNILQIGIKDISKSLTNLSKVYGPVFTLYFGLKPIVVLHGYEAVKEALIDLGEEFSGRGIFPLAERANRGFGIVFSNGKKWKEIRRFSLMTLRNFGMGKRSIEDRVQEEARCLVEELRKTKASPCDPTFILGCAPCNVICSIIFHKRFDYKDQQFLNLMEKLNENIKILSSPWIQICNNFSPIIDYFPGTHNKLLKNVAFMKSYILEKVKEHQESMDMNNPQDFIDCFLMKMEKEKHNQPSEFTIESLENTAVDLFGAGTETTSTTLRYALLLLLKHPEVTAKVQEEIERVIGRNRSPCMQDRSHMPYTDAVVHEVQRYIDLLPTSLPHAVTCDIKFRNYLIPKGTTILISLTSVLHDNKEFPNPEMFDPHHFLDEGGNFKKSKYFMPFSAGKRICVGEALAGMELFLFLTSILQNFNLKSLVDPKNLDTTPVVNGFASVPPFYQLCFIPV
CYP2C19 act: human CYP2C19 activators, primary screen, biochemical, luminescence; Cytochrome P450 2C19 (Homo sapiens), P33261; recombinant CYP2C19, luciferin-H EGE luminescence; active compounds read high; 0 = fully inhibited enzyme, 1 = untreated enzyme; activation factor at 5 µM; 96,000 tested, under 10 active; AID 1025, 2008;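 active means activation factor of at least 2 at 5 µM in the primary screen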;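 further: 0 = wells with 2.5 mM tranylcypromine and 1 = vehicle-only wells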
CYP2C9 activ: human CYP2C9 activators, primary screen, biochemical, luminescence; Cytochrome P450 2C9 (Homo sapiens), P11712; recombinant CYP2C9, luciferin-H conversion; active compounds read high; factor 1 = untreated enzyme, 0 = blocked; activation factor at 5 µM; 96,000 tested, 1.4% active; AID 1024, 2008;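 active means activation factor of 2 or more for CYP2C9 at a 5 µM dose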;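 further: 0 = sulfaphenazole-blocked wells and 1 = vehicle-only wells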
* hit, by the source's call. In the library only some 32% were active in any assay of this set; here they are far more common. Unless noted, no stated cut-off is given here; in the data, active means inhibition above about 30%; inactive means the rest.

How did C1CCc2c(nc3nnnn3c2N2CCOCC2)C1 do in these assays?
CYP2C19 inh: -9.0; PostGolgi ctrl: 0.3; PostGolgi yeast: 1.6; CYP2C9 inh: 18.5; CYP2C19 act: 1.1; CYP2C9 activ: 0.8

How did Cc1ccc(CNC(=O)C2CCCN(Cc3cnn(-c4ccccc4)c3-n3cccc3)C2)cc1 (stereo unspecified) do in these assays?
CYP2C19 inh: 20.2; PostGolgi ctrl: 4.7; PostGolgi yeast: 4.9; CYP2C9 inh: 43.6; CYP2C19 act: 0.8; CYP2C9 activ: 0.6

Results for COc1cccc2cc(C(=O)NC(C)C3CCCO3)c(=O)oc12 (stereo unspecified) ?
CYP2C19 inh: 21.3; PostGolgi ctrl: 15.2; PostGolgi yeast: -4.0; CYP2C9 inh: -76.7; CYP2C19 act: 0.8; CYP2C9 activ: 1.8

How did COc1ccc(S(=O)(=O)N2CCC(C(=O)NCc3ccccn3)CC2)cc1OC do in these assays?
CYP2C19 inh: 0.2; PostGolgi ctrl: 5.8; PostGolgi yeast: -2.2; CYP2C9 inh: -17.1; CYP2C19 act: 1; CYP2C9 activ: 1.2

Results for CCCN(CCC)CCCOC(=O)c1ccc(Cl)cc1Cl ?
CYP2C19 inh: 11.0; PostGolgi ctrl: 2.9; PostGolgi yeast: 26.6; CYP2C9 inh: 8.9; CYP2C19 act: 0.9; CYP2C9 activ: 0.9

What do the screens show for `O=C(Nc1nnc(C2CC2)s1)C1Cc2ccccc2CN1S(=O)(=O)c1cccs1` (stereo unspecified)?
CYP2C19 inh: 100.0*; PostGolgi ctrl: 2.8; PostGolgi yeast: -8.6; CYP2C9 inh: 67.4*; CYP2C19 act: 0; CYP2C9 activ: 0.3

Results for Cc1cc(C)c(S(=O)(=O)Nc2ccc3c4c(cccc24)CC3)c(C)c1 ?
CYP2C19 inh: 19.0; PostGolgi ctrl: 61.1*; PostGolgi yeast: -0.5; CYP2C9 inh: -6.1; CYP2C19 act: 0.8; CYP2C9 activ: 1.1

How did CC(O)CNc1nc2ccccc2n1-c1ncnc2sc3c(c12)CCC3 (stereo unspecified) do in these assays?
CYP2C19 inh: 38.5; PostGolgi ctrl: 11.7; PostGolgi yeast: -2.7; CYP2C9 inh: 44.5; CYP2C19 act: 0.6; CYP2C9 activ: 0.6

How did CCN(CC)C(=O)c1c(NC(=O)c2ccccc2)sc(C)c1C do in these assays?
CYP2C19 inh: 72.9*; PostGolgi ctrl: 1.9; PostGolgi yeast: 18.5; CYP2C9 inh: 24.5; CYP2C19 act: 0.3; CYP2C9 activ: 0.8

How did CNC(=O)/C(=C\c1ccc([N+](=O)[O-])cc1)NC(C)=O do in these assays?
CYP2C19 inh: -11.2; PostGolgi ctrl: 1.3; PostGolgi yeast: 2.5; CYP2C9 inh: 1.3; CYP2C19 act: 1.1; CYP2C9 activ: 1

Results for Cc1nnc(NC(=O)Oc2ccccc2)s1 ?
CYP2C19 inh: -8.4; PostGolgi ctrl: 8.2; PostGolgi yeast: -8.0; CYP2C9 inh: -14.2; CYP2C19 act: 1.1; CYP2C9 activ: 1.1

Results for CC(C)COC(=O)Cn1cnc2ccc(Br)cc2c1=O ?
CYP2C19 inh: 91.1*; PostGolgi ctrl: 1.9; PostGolgi yeast: -1.2; CYP2C9 inh: 55.5*; CYP2C19 act: 0.1; CYP2C9 activ: 0.4

How did Cc1nc(-c2cccc(S(=O)(=O)N3CCOCC3)c2)cs1 do in these assays?
CYP2C19 inh: 75.5*; PostGolgi ctrl: 5.7; PostGolgi yeast: 14.3; CYP2C9 inh: 66.5*; CYP2C19 act: 0.2; CYP2C9 activ: 0.3

What do the screens show for `COc1ccc(C2C3=C(CCCC3=O)Nc3c(-c4ccccc4)c(C)nn32)cc1` (stereo unspecified)?
CYP2C19 inh: 70.8*; PostGolgi ctrl: 8.4; PostGolgi yeast: 0.2; CYP2C9 inh: 35.1; CYP2C19 act: 0.3; CYP2C9 activ: 0.6

What do the screens show for `Brc1ccc(/C=N/Nc2ncnc3c2cnn3Cc2ccccc2)cc1`?
CYP2C19 inh: -3.3; PostGolgi ctrl: -12.5; PostGolgi yeast: 4.5; CYP2C9 inh: -4.9; CYP2C19 act: 1; CYP2C9 activ: 1

How did S=C(NCCc1ccccc1)Nc1ccc(Cl)cc1Cl do in these assays?
CYP2C19 inh: 85.6*; PostGolgi ctrl: 4.2; PostGolgi yeast: -9.6; CYP2C9 inh: 46.3; CYP2C19 act: 0.1; CYP2C9 activ: 0.5

How did Cc1cc(C)cc(Oc2ccc(C(F)(F)F)cc2C#N)c1 do in these assays?
CYP2C19 inh: 57.5*; PostGolgi ctrl: -0.8; PostGolgi yeast: -1.3; CYP2C9 inh: 52.0*; CYP2C19 act: 0.4; CYP2C9 activ: 0.5

What do the screens show for `Cc1ccc(C2=NC(C)(C)N=C2SCC(=O)Nc2ccc(Cl)cc2)cc1`?
CYP2C19 inh: 39.4; PostGolgi ctrl: 34.5*; PostGolgi yeast: 12.8; CYP2C9 inh: 46.7; CYP2C19 act: 0.6; CYP2C9 activ: 0.5

What do the screens show for `COc1ccc(-c2nc(C)ncc2-c2csc(C)n2)c(O)c1`?
CYP2C19 inh: 54.3*; PostGolgi ctrl: 8.3; PostGolgi yeast: -6.1; CYP2C9 inh: 11.3; CYP2C19 act: 0.5; CYP2C9 activ: 0.9

How did Cc1cccc(OCCCC(=O)NCc2ccco2)c1 do in these assays?
CYP2C19 inh: 44.8; PostGolgi ctrl: -2.4; PostGolgi yeast: -1.1; CYP2C9 inh: -0.6; CYP2C19 act: 0.6; CYP2C9 activ: 1

What do the screens show for `CCc1c(C)c2nncn2[nH]c1=O`?
CYP2C19 inh: -12.4; PostGolgi ctrl: 4.1; PostGolgi yeast: 3.3; CYP2C9 inh: -8.5; CYP2C19 act: 1.1; CYP2C9 activ: 1.1

Results for Cc1nnc(Sc2nc3c(c(=O)[nH]c(=O)n3C)n2CCCc2ccccc2)s1 ?
CYP2C19 inh: 27.3; PostGolgi ctrl: -4.8; PostGolgi yeast: 4.9; CYP2C9 inh: 60.0*; CYP2C19 act: 0.7; CYP2C9 activ: 0.4

What do the screens show for `O=C(Nc1ccc2c(c1)CCC2)C1CCCN(c2ncccn2)C1` (stereo unspecified)?
CYP2C19 inh: 23.8; PostGolgi ctrl: 0.4; PostGolgi yeast: -2.7; CYP2C9 inh: 9.7; CYP2C19 act: 0.8; CYP2C9 activ: 0.9

Results for Cn1ccnc1C(O)c1cc(C(C)(C)C)c(O)c(C(C)(C)C)c1 (stereo unspecified) ?
CYP2C19 inh: 23.6; PostGolgi ctrl: 6.8; PostGolgi yeast: -1.2; CYP2C9 inh: 76.4*; CYP2C19 act: 0.8; CYP2C9 activ: 0.2

Results for COc1ccccc1NC(=O)CN(c1ccccc1F)S(C)(=O)=O ?
CYP2C19 inh: 28.9; PostGolgi ctrl: 6.8; PostGolgi yeast: 0.3; CYP2C9 inh: 15.4; CYP2C19 act: 0.7; CYP2C9 activ: 0.8

What do the screens show for `COc1ccccc1NC(=O)Oc1ccc(NC(=O)c2ccco2)cc1`?
CYP2C19 inh: 28.9; PostGolgi ctrl: -1.8; PostGolgi yeast: 5.5; CYP2C9 inh: -74.1; CYP2C19 act: 0.7; CYP2C9 activ: 1.7
